Cruzain noTriton: inhibitors of Trypanosoma cruzi cruzain without detergent. purified cruzain, Z-FR-AMC fluorescence, no detergent. 200,000 tested, 2.3% active. Potency, µM, without a hit: max response, negative = inhibition, most hits filed as inhibitors. AID 1476;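 also: plate controls were enzyme without inhibitor for no effect and buffer without enzyme for full effect; nearly all actives have a fitted effect of over 40% in size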
Target sequence (P25779 123-467 limits assumed): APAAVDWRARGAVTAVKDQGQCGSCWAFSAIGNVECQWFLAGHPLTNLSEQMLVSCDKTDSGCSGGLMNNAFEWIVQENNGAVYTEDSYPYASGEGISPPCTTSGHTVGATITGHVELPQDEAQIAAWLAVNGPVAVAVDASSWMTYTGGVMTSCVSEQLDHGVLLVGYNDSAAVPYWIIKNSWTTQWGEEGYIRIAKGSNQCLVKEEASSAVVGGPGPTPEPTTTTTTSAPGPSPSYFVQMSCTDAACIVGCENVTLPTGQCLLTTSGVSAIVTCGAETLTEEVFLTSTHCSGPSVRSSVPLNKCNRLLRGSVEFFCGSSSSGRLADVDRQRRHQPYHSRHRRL
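Purified cruzain at 1.5 nM, pre-incubated 15 min with compound at room temperature in 100 mM sodium acetate pH 5.5, 5 mM DTT, 0.00005% Triton X-100. Reaction started with 2 uM Z-FR-AMC; AMC fluorescence increase over 60 s gives rate.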
Cruzain Triton: cruzain (T. cruzi) inhibition with detergent | purified cruzain, Z-FR-AMC fluorescence, 0.01% Triton | Potency, µM, without a hit: max response, negative = inhibition, actives largely listed as inhibitors | 200,000 tested, 0.43% active;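 also: plate controls were neutral wells for no effect and buffer without enzyme for full effect; nearly all actives have a fitted effect of over 40% in size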
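Sodium acetate buffer (100 mM, pH 5.5) containing 5 mM DTT and 0.01% Triton X-100 hosted 1.5 nM cruzain and test compound for 15 min at room temperature. Cleavage of 2 uM Z-FR-AMC was then tracked by fluorescence.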
* marks the source's active call; other numbers are inactive results; ? = inconclusive; ! = not confirmed by another sample. In the library only some 2.4% were active in any assay of this set; here they are far more common. Calls follow the shape of the dose curve; as a rule, active = well fitted curve in the direction sought with a large enough effect; inconclusive = small, poorly fitted or top-dose-only effect, or another doubt; inactive = no such curve, though single readings can be large; an effect the other way counts as inactive or inconclusive. Potency is read from the fitted curve at half-maximal effect.

SMILES | Cruzain noTriton | Cruzain Triton
COc1ccc(CN(Cc2ccccn2)C(=O)CN2C(=O)C(C)Oc3ccccc32)cc1 (configuration not stated) | 6.4% | -0.4%
Cc1cccc(C(=O)Nc2sc(C)c(-c3ccccc3)c2C#N)c1 | ? | -2.9%
O=C(Nc1ccc(C(=O)N2CCN(c3ccc(Cl)cc3)CC2)cc1)c1nsc2ccccc12 | -9.6% | -2.0%
CN1CCN(C(=S)Nc2ccc(Cl)cc2Cl)CC1 | 1.58µM* | 3.1%
CNc1nc(C)c(C#N)c(-c2ccccc2)c1C(C)=O | -4.6% | -3.3%
Cc1ccc(S(=O)(=O)c2cc3c(=O)n4ccccc4nc3n(Cc3ccco3)c2=N)cc1C | -24.7% | 5.6%
CCOC(=O)CSc1cccc2cccnc12 | -2.7% | 5.1%
O=C(Nc1ccc2nc(-c3ccco3)c(-c3ccco3)nc2c1)N1CCCCCC1 | 2µM* | 14.1µM*
O=C(Nc1ccc(NC(=O)c2cccs2)cc1)c1ccc(Cl)cc1 | -5.1% | 0.0%
CC1=NN(c2nc(-c3ccccc3)cs2)C(=O)C1 | -18.0% | -10.2%
CCc1ccc(NC(=O)Cn2nnc(C(=O)NCc3ccc(C)cc3)c2N)cc1 | 20µM* | 0.5%
Cc1ccc(CNC(=O)C(=O)Nc2c3c(nn2-c2ccc(F)cc2)CSC3)cc1 | 12.6µM* | -1.2%
Cc1cc(O)c2c(-c3ccccc3)cc(=O)oc2c1 | 2.7% | -5.5%
Cc1cc(C)nc(N/N=C/c2ccccc2OCc2cccc(Br)c2)n1 | 5.2% | -3.3%
N=c1c(C(=O)NCC2CCCO2)cc2c(=O)n3ccccc3nc2n1Cc1cccnc1 (configuration not stated) | ? | 28.2µM*
Cc1nn(S(=O)(=O)c2ccccc2)c(C)c1S(=O)(=O)N1CCC(C)CC1 | -1.0% | -1.8%
COc1ccc(NC(=O)Cn2nnc(C(=O)Nc3ccc(C)c(F)c3)c2N)cc1Cl | 6.5% | 0.5%
CCOc1ccc(C2=Nn3c(nnc3-c3ccccn3)SC2)cc1 | -8.1% | -2.5%
N#C/C(=C\c1ccc(-c2ccccc2C(=O)O)o1)c1nc2ccccc2[nH]1 | -1.3% | -0.7%
Cc1ccc(C(=O)Nc2nnc(SCc3cc(=O)n4ccc(C)cc4n3)s2)cc1 | -1.8% | 7.1%
CCc1c(C)sc(NC(=O)c2cc(-c3ccc(O)cc3)on2)c1C#N | 7.94µM* | -1.0%
O=C1NCCCc2c1oc1cc(Br)c(O)c(Br)c21 | -9.9% | -1.1%
C=CCc1ccccc1OCCSc1nc(-c2ccc(C(C)(C)C)cc2)nc2cc(=O)[nH]n12 | 3.98µM* | -3.2%
Cc1ccc(NC(=O)Cn2nnc(C(=O)NCc3cccs3)c2N)cc1 | ? | 0.7%
CCCOc1ccc(-c2nc(SCC(=O)c3ccc(Cl)cc3)n[nH]2)cc1 | 10µM* | 1.3%
SMILES | Cruzain noTriton | Cruzain Triton
Cc1c(C(=O)N2CCC(c3nc4ccccc4s3)CC2)oc2ccc(Cl)cc12 | -6.9% | -6.8%
Cc1cccn2c(=O)c3cc(C(=O)NC(C)C)c(=N)n(Cc4ccncc4)c3nc12 | ? | 31.6µM*
CCOC(=O)C1CCN(S(=O)(=O)c2ccc(C(=O)OC)cc2)CC1 | 29.6% | 5.9%
COCC(=O)NCc1nc2ccccc2[nH]1 | -13.3% | 0.4%
CC(C)c1ccc(/C=C/C(=O)Nc2nc3ccc([N+](=O)[O-])cc3s2)cc1 | 3.98µM* | 3.9%
COc1cc(C(=O)N2CCc3c([nH]c4ccccc34)C2c2ccccc2)cc(OC)c1OC (configuration not stated) | ? | -4.5%
O=C(Cn1nnc2c(sc3nc4c(c(-c5ccccc5)c32)CCC4)c1=O)c1ccccc1 | 25.1µM* | 1.0%
O=C(Nc1ccccc1)/C(=C\c1ccncc1)NC(=O)c1ccccc1 | -2.5% | -0.9%
CCCN1CNC(=S)N(c2ccc(C(=O)OCC)cc2)C1 | -4.7% | -0.6%
Cc1cc(/C=C2\SC(=S)N(Cc3ccco3)C2=O)c(C)n1-c1ccccc1 | 10µM* | -3.9%
COc1ccccc1N1CCSC1C(N)=O (configuration not stated) | -2.4% | 7.9%
COc1ccc(C(=O)N2CCC3(CCCN(c4ccncc4)C3)CC2)cc1 | 1.7% | -0.1%
COCCN1CN=C(Nc2nc3ccccc3o2)NC1 | -1.5% | 7.8%
COc1ccc(C)cc1NC(=O)CSc1ncc2c(n1)-c1ccc(Cl)cc1N(Cc1ccccc1)S2(=O)=O | 3.16µM* | -1.7%
Cn1c(=O)c2c(ncn2CC(=O)Nc2cccc(Cl)c2Cl)n(C)c1=O | ? | 28.2µM*
C=CCOC(=O)C1=C(C)OC(N)=C(C#N)C1c1c(C)nn(-c2ccccc2)c1Cl (configuration not stated) | 5.4% | -10.6%
O=c1c2ccccc2nc2n1CCCCC2 | -4.2% | -0.9%
CCOc1ccc(C2C=C(c3ccc(C)cc3)Nc3ncnn32)cc1 (configuration not stated) | ? | 16.7%
CCOC(=O)c1c(NC(=O)c2cc3n(n2)C(C(F)(F)F)CC(c2ccccc2)N3)sc(C)c1C (configuration not stated) | 15.8µM* | -2.1%
COC(=O)C1=C(O)CSC1=Nc1ccc(C)cc1 | -8.5% | -1.0%
CCOC(=O)N1CCN(C(=O)Cc2ccc(Cl)cc2)CC1 | -1.5% | 7.0%
Cc1sc2c(c1C)CN(C(C)(C)C)CN2C(=O)c1ccccc1 | 25.1µM* | -0.6%
CCCN(CC1CC1)c1nc(C)nc(Nc2c(Cl)cc(Cl)cc2Cl)c1Cl | 25.1µM*! | -1.7%
N/C(=N\OC(=O)Cc1ccc(-c2ccccc2)cc1)c1cccc([N+](=O)[O-])c1 | -6.8% | -0.3%
Cc1[nH]c2ccccc2c1CCNC(=O)c1ccc2c(c1[N+](=O)[O-])C(=O)c1ccccc1C2=O | 10µM* | 2.2%
SMILES | Cruzain noTriton | Cruzain Triton
CCCC(C(=O)NCc1ccc(OC)cc1)N(Cc1ccco1)C(=O)c1snc(C(N)=O)c1N (configuration not stated) | -7.3% | -5.2%
O=C(COC(=O)C1CCN(S(=O)(=O)c2cccc3cccnc23)CC1)c1ccc(F)cc1 | 2.8% | -4.1%
O=C(Nc1ccc2c(c1)CCC2)c1ccc(F)cc1 | 1.7% | -3.4%
COc1cc(-c2nc(-c3ccc4c(c3)-c3ccccc3S4(=O)=O)c(-c3ccccc3)[nH]2)cc(OC)c1OC | -2.0% | -0.9%
COc1cc(NC(=O)CN2CCN(c3ccccc3)CC2)c(C)cc1[N+](=O)[O-] | ? | -1.3%
CCc1ccccc1NC(=O)Cn1nnc(C(=O)NCc2cccs2)c1N | 20µM* | -0.7%
O=[N+]([O-])c1ccc(S(=O)(=O)N2CCn3cccc3C2c2ccccc2F)cc1 (configuration not stated) | ? | -8.0%
COc1ccc(-c2nc3ccc(C(=O)NCc4ccccc4)cc3nc2-c2ccc(OC)cc2)cc1 | -16.8% | 0.8%
COc1ccc(C(=O)N2CCN=C2SCc2cccnc2)cc1OC | -4.8% | -1.4%
Cc1cccc2sc(NC(=O)c3cccc(S(=O)(=O)N4CCc5ccccc54)c3)nc12 | 10µM* | -1.2%
O=C(CSc1ncc2c(n1)-c1cc(Cl)ccc1N(Cc1ccccc1)S2(=O)=O)Nc1ccc(F)cc1F | -15.1% | -0.2%
O=C(COC(=O)CNC(=O)c1ccc(Br)o1)Nc1ccc2c(c1)OCCO2 | 11.1% | -1.3%
c1ccc(C(c2cccc3c2ccc2ccccc23)[C@H](c2ccccc2)c2cccc3c2ccc2ccccc23)cc1 (some centres not stated) | 3.98µM* | 2.0%
COc1ccc(CN(Cc2ccco2)c2cnc(S(C)(=O)=O)nc2C(=O)Nc2ccc(C)cc2C)cc1 | ? | -4.0%

Screening results (PubChem)
